# Measured values as given in publication PMC13494018.
# Unmarked numbers belong to inactive results. How the calls were made is not given here.
# B1: design_597_f3dcd2b3-c7aa-4b15-88bc-bbb8d01a18cd_2241_dldesign_0_cycle1_af2pred (protein)
# chain: EAAAIAKEAAAVAEEAAKKEEDPGKAEALKKAAKRIKAAAAGTKFEIASAVASAAEQAEWVGYPKEVVDKLEAKAEKIEKA
# B2: design_597_f3dcd2b3-c7aa-4b15-88bc-bbb8d01a18cd_1120_dldesign_0_cycle1_af2pred (protein)
# chain: MLAKIARIIADITTATAKLLRKTGPKFVKLTKVLAVLADIIGDLALKTGKEEDIKAGGYALAAAERARHAAEAAE
# B3: design_597_f3dcd2b3-c7aa-4b15-88bc-bbb8d01a18cd_2339_dldesign_0_cycle1_af2pred (protein)
# chain: AKALRYAGRAEIYMELAETAAKLAIEAAKKDPAEGKKYLEKMKEKVKKAVELAEKADPALAKEYEAKGKELIEKAEKAIKAQIEKA
# B4: design_597_f3dcd2b3-c7aa-4b15-88bc-bbb8d01a18cd_1746_dldesign_0_cycle1_af2pred (protein)
# chain: SLKTKALAEAGRAIALSDSVISALPDSELAKKAKEIKKKAEEAMEKAEKGEKLEEALKEAKKLKEEAKKLRKEAEKEKKA
# B5: design_597_f3dcd2b3-c7aa-4b15-88bc-bbb8d01a18cd_2160_dldesign_0_cycle1_af2pred (protein)
# chain: NATEIYREGREKAKELAKKGGKLVKDGEEFARRLVAAANTYFADPEEGEKQLDELIKEAEKESPEAAKIAKEVLKAAKEYLKKLDEEG
# B6: design_597_f3dcd2b3-c7aa-4b15-88bc-bbb8d01a18cd_627_dldesign_0_cycle1_af2pred (protein)
# chain: MYKELAENYRKGVRALSRRYRLRAELDPAKAAEYGAEATRERDKLFNASPEEVKKAAEEWAKEEAAVAAEAAALAAAA
# B7: design_598_15ab41e9-cad4-4381-8935-81f74b313fe8_88_dldesign_0_cycle1_af2pred (protein)
# chain: GSAKELAEKLRYVNRKIKEAGELAKELEKAGYPEEAKKLRELAQKARDALMAGDLDAAYKAAKELEEKIKEAKKKLEA
# B8: design_597_f3dcd2b3-c7aa-4b15-88bc-bbb8d01a18cd_2357_dldesign_0_cycle1_af2pred (protein)
# chain: NEEIKAKQLAGRLEALADSLKSAAEKAAKETKDPEKAKKLKEIAKEAEKAVEEAKKKIKEGKAEEAYKEGKEKVEKAKKEVEKIAKE
# B9: design_597_f3dcd2b3-c7aa-4b15-88bc-bbb8d01a18cd_2332_dldesign_0_cycle1_af2pred (protein)
# chain: SVVEEVKEEAKKAIEEGKKGDAGTAAALGYEAKALAEQKAKLYPEEAEELKKIAEEVKKEAKEIAEKKLKEKKAA
# B10: design_597_f3dcd2b3-c7aa-4b15-88bc-bbb8d01a18cd_1493_dldesign_0_cycle1_af2pred (protein)
# chain: AEAERARREAALAEAERRAAELIFAAVDEGTKVSNEEAAKVMEETRARIEALMDETGAAYDPERAAEIRDRATATMTRLAESYK
# B11: design_598_15ab41e9-cad4-4381-8935-81f74b313fe8_72_dldesign_0_cycle1_af2pred (protein)
# chain: SELVKKASDLYRELVRKAREVAEKAGKAGDPEEAKKLAGDAVWAAQENVEEGIKIAKELGKKTGVEKEVEEFIKLMKEYAKALEEVSN
# B12: design_597_f3dcd2b3-c7aa-4b15-88bc-bbb8d01a18cd_1586_dldesign_0_cycle1_af2pred (protein)
# chain: AAAIEKAKAAVEELLKAAEEALKLAEKDPSYAKYAEEVKKKINKVAKELKEALLADPSVANKLQEARQIATEAEATAKIKK
# B13: design_597_f3dcd2b3-c7aa-4b15-88bc-bbb8d01a18cd_2142_dldesign_0_cycle1_af2pred (protein)
# chain: AAAAAAAEAARAEAAKAFTEAIDLAYSDPKYIPILEKTSEDSAATFIAAGKLSGKTAEWTAKGELIKKTSERIIKDIKK
# B14: design_597_f3dcd2b3-c7aa-4b15-88bc-bbb8d01a18cd_2381_dldesign_0_cycle1_af2pred (protein)
# chain: AAAEAAAAAAKAAAKAEAAKHLEKAFDLIADGGTVEEVEKEAEKAIEYAAKADEKYKKLAERTAKRIIENAKIAAKREEEN
# B15: design_597_f3dcd2b3-c7aa-4b15-88bc-bbb8d01a18cd_2475_dldesign_0_cycle1_af2pred (protein)
# chain: MTPLEESAAKAQEAREEAAEKEQKGKLLAEKGNYKEGAKEYKKGAEELKKAAKFAEEAGDKEAAERLKKRAERLEKLAKEYEKKAK
# B16: design_598_15ab41e9-cad4-4381-8935-81f74b313fe8_121_dldesign_0_cycle1_af2pred (protein)
# chain: MMEKKKKEAEIKRDAAIEQAKTIVEANKDKPFEEILEKVEKSVERFKESIEKIDPEIGKEEGEKARKESEEIVKKASEA
# B17: design_597_f3dcd2b3-c7aa-4b15-88bc-bbb8d01a18cd_1020_dldesign_0_cycle1_af2pred (protein)
# chain: GHSEEGKEISEKIREISRIAKEAGKEIKKYPGGEELMKELGETRDKAIDEAAEGGLEEAKKALEKVKKAAKELLKKAKA
# B18: design_597_f3dcd2b3-c7aa-4b15-88bc-bbb8d01a18cd_2077_dldesign_0_cycle1_af2pred (protein)
# chain: EIKKLAAEAFDYYYEAKAMADALKADKNGKEAAKKIEELAKKIKEYGKKILETKDLKEAKKLYEEAKKLYEEAVKIFDEFAK
# B19: design_597_f3dcd2b3-c7aa-4b15-88bc-bbb8d01a18cd_2297_dldesign_0_cycle1_af2pred (protein)
# chain: MEEAEKLLKKAEEAAKKGDAETAKKLAEELRELSKKEKDKEKAAAYSEAAFEAKGYAFLAEIKQEKKKELE
# B20: design_598_15ab41e9-cad4-4381-8935-81f74b313fe8_127_dldesign_0_cycle1_af2pred (protein)
# chain: SAMDLLLEILDYNDEALKAAKEGNKEEMEKYIKKAFEIAEELGKKYGPEAEERAKRYVEKAKKEAEEIYKK
# B21: design_597_f3dcd2b3-c7aa-4b15-88bc-bbb8d01a18cd_925_dldesign_0_cycle1_af2pred (protein)
# chain: HKEENEAMKEILDEFNEAGRKMQEYVKAGKLEEAKKALEEEAKKMLEIGKKAGENALELAEELVEEARRNLEKAIEAAK
# B22: design_597_f3dcd2b3-c7aa-4b15-88bc-bbb8d01a18cd_1306_dldesign_0_cycle1_af2pred (protein)
# chain: GKMKEDEEKLKEIEKEAKKAIEEAKKLAKEDPKKGAEYAKKASKEITERGTELGKTMSPEVRKKLAEVVQKAREELTEIAFKAR
# B23: design_597_f3dcd2b3-c7aa-4b15-88bc-bbb8d01a18cd_2012_dldesign_0_cycle1_af2pred (protein)
# chain: AEAKKEAAKLSEEAAELAAEAWLKAKKAKPEEAEKYKKAAEYFKEAIKILQAGEDLEKAKALYEKGKALYEEA
# B24: design_597_f3dcd2b3-c7aa-4b15-88bc-bbb8d01a18cd_1782_dldesign_0_cycle1_af2pred (protein)
# chain: MEEVKKKVAEAVQAGYRAAATLSKEEGKKLREETKELAKKLTELVKKSEELAGDPEKAKALADEATKIAEKAKEEYEKIDKA
# B25: design_597_f3dcd2b3-c7aa-4b15-88bc-bbb8d01a18cd_1491_dldesign_0_cycle1_af2pred (protein)
# chain: DEGEKLKKEFKEEIEEVAKEAKELVKEGVSPKVAARLVENTAEVLIKEAEKHKEGEEIKKAVKEEAEKKKEEILKL
# B26: design_597_f3dcd2b3-c7aa-4b15-88bc-bbb8d01a18cd_1536_dldesign_0_cycle1_af2pred (protein)
# chain: SGANAAQEARAEYTAAKQLAKINKKDKEKAAKLLEEAYKKVEELAKKADEEGKKIAEKYAKELKELAKKYLKE
# B27: design_597_f3dcd2b3-c7aa-4b15-88bc-bbb8d01a18cd_1339_dldesign_0_cycle1_af2pred (protein)
# chain: AEAEKYKKEAEKALKELEEIAKKYPSSTKIQANYESAKEYFEHNEQAAKLNPEKAAEAYKKAYEYAKRKLEEAKKIAEELEKKE
# B28: design_597_f3dcd2b3-c7aa-4b15-88bc-bbb8d01a18cd_1341_dldesign_0_cycle1_af2pred (protein)
# chain: AAAVEAAKAEITKLAAELSAKAFEAKAAASVFPEYKPVYELYKEAAEKAKEGLVLLKALGEKALEEAKKLAEEAKKLAKEGDELEKKL
# B29: design_597_f3dcd2b3-c7aa-4b15-88bc-bbb8d01a18cd_1765_dldesign_0_cycle1_af2pred (protein)
# chain: SMEEEKKKKEAEKARKEAEKAIEEIKKNPENKELQTEALAKAYEAKAIDKEVGKEAIKKVREAIKEARKKL
# B30: design_597_f3dcd2b3-c7aa-4b15-88bc-bbb8d01a18cd_2462_dldesign_0_cycle1_af2pred (protein)
# chain: DPLREAAKAAVEAMGKAAKEVGLTKEASELAGLVHEALSAAKAGIHAKEILKEAAEAAKKAAEEYPEAKELFEKVAKEVEKMEKLV
# B31: design_598_15ab41e9-cad4-4381-8935-81f74b313fe8_13_dldesign_0_cycle1_af2pred (protein)
# chain: AEKSREEGVKKAEEAAKLAKEAGLEEKAKKIKEAAKKAAKTGTDEDLKELSKTALEAAKLADPEKGAKISELRVEAAGYFELARIQ
# B32: design_597_f3dcd2b3-c7aa-4b15-88bc-bbb8d01a18cd_2474_dldesign_0_cycle1_af2pred (protein)
# chain: MKADEEAAKKAAAARDTAFDKIAAGEDPQAAYDAAKAEMKKIAEEYGVSPETKEKIEKGIKALERFAAAAAKAAA
# B33: design_597_f3dcd2b3-c7aa-4b15-88bc-bbb8d01a18cd_1026_dldesign_0_cycle1_af2pred (protein)
# chain: MEVVEKMAEEIAKAAEEAGDKVTAALARAVAARAKKEKEISPEEAVKRLGEDAKFMAEDNGNEELAKKIKEIAEKALKEV
# B34: design_597_f3dcd2b3-c7aa-4b15-88bc-bbb8d01a18cd_2262_dldesign_0_cycle1_af2pred (protein)
# chain: AEAEEALKAAKAAAAKAKEAADAAIADPATKAAGEKAKKLIEAREKKAEANASDVRVLQSAVEFFNHMAAALKKILA
# B35: design_598_15ab41e9-cad4-4381-8935-81f74b313fe8_148_dldesign_0_cycle1_af2pred (protein)
# chain: MAEEAKKTSDAIREMVKIAKEAGKEVAGSPEAQKKIAAARDKAMDAVAAGEDPEEQLKKAKEEIEAVVAEEKA
# B36: design_597_f3dcd2b3-c7aa-4b15-88bc-bbb8d01a18cd_2336_dldesign_0_cycle1_af2pred (protein)
# chain: AQAAKVAAALAAAEKRLAISTARAKELAKKNPQAGYEYMEIRTDHMAAALAKVDPAAGAEVKARGAALAAEIKA
# B37: design_598_15ab41e9-cad4-4381-8935-81f74b313fe8_205_dldesign_0_cycle1_af2pred (protein)
# chain: DFKAKADAEATLERAEQAEKAAKKIGEELAKLAEEAKKLAEAGLKSDDPEKREALTKAARELLKELQKLGKEKKEK
# B38: design_597_f3dcd2b3-c7aa-4b15-88bc-bbb8d01a18cd_1719_dldesign_0_cycle1_af2pred (protein)
# chain: LEKNVKKAIEAAKKAIEAGKKAKEAGLEELAKEAIEKAKKAIEAAAKDKASGGETAKETANAAQEARQAKSEAESAIKKK
# Target: VTCN1, Q7Z7D3
# Sequence (Q7Z7D3 whole entry): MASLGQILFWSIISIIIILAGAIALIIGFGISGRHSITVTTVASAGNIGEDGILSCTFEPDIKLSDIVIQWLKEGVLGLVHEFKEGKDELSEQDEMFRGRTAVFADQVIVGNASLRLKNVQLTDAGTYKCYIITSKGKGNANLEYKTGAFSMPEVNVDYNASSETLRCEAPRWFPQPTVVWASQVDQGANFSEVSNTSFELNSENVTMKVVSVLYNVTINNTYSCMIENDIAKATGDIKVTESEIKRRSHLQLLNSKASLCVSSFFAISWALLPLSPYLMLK
row,Binder,binding in a display sort
1,B1,not found
2,B2,not found
3,B3,not found
4,B4,not found
5,B5,not found
6,B6,not found
7,B7,not found
8,B8,not found
9,B9,not found
10,B10,not found
11,B11,not found
12,B12,not found
13,B13,not found
14,B14,not found
15,B15,not found
16,B16,not found
17,B17,not found
18,B18,not found
19,B19,not found

row,Binder,binding in a display sort
1,B20,not found
2,B21,not found
3,B22,not found
4,B23,not found
5,B24,not found
6,B25,not found
7,B26,not found
8,B27,not found
9,B28,not found
10,B29,not found
11,B30,not found
12,B31,not found
13,B32,not found
14,B33,not found
15,B34,not found
16,B35,not found
17,B36,not found
18,B37,not found
19,B38,not found
